Screen size: about 52,000 compounds; about 4,300 (8.3%) were called active. Rule as the data show it: active = survival mostly below about 52% (no sharp cut-off); inactive = mostly above about 56%. The entries come from a sample that favours actives as a whole.
test system: DeltatarO mutant; assay: S. aureus survival, RN4220 and DeltatarO strains – OD600, teichoic acid synthesis inhibitors, primary screen (AID 463173); details: S. aureus RN4220 wild type/DeltatarO growth, OD600, 18 h, stronger effect = lower value, screened at 18.75 µg/mL (by protocol)

Structure (SMILES)	survival
CSc1ccc(-c2ccc3c(c2)OCCO3)nn1	91% (inactive)
O=C(NCCN1CCCCC1)Nc1c[nH]c2c(Cl)cccc2c1=O	102% (inactive)
C=CCn1cc(/C=C(/C#N)C(=O)OCC)c2ccccc21	83% (inactive)
Cc1cc(C)cc(Oc2c(C(F)(F)F)oc3cc(OCC(=O)NC4CCCCC4)ccc3c2=O)c1	110% (inactive)
COc1ccc(NC(=O)CN2C(=O)CSc3ccc(S(=O)(=O)N(C)C)cc32)cc1Cl	74% (inactive)
COc1ccc(CCNC(=O)NCc2noc3ccccc23)c(OC)c1	62% (inactive)
COc1ccc(C(=O)CSc2nc(C)cc(C)c2C(=O)Nc2ccccc2C)cc1	51% (inactive)
N#Cc1c(Nc2ccccc2)sc(C(=O)c2cccs2)c1N	75% (inactive)
O=S(=O)(NCc1ccccc1)c1ccc(-c2cnc(C3CC3)o2)cc1	71% (inactive)
CCOCCCn1c(SCC(=O)NCc2ccccc2)nc2c(sc3ccccc32)c1=O	-5% (active)
N#Cc1ccc(C(=O)NCc2ccc3c(c2)CCN3C(=O)c2ccc(F)cc2)cc1	83% (inactive)
COc1ccc(C2C=C(c3ccccc3)Nc3nc(NC(=O)/C=C/c4ccccc4)nn32)cc1 (stereo not drawn)	59% (inactive)
O=C(NCCc1ccc(Cl)cc1)c1ccc2c(c1)N(Cc1ccccc1)C(=O)CS2	25% (active)
COc1ccc(C(=O)N/C(=C\c2cn(S(=O)(=O)N(C)C)c3ccccc23)C(=O)NCCCn2ccnc2)cc1	85% (inactive)
Cc1cccc2c1N(Cc1ccccc1OCCC(C)C)C(=O)C2=O	2% (active)
COc1ccc(N2CCN(c3ncnc4c3nnn4C)CC2)cc1	0% (active)
O=C(Nc1ccccc1Cl)[C@H](CSCc1ccccc1)N1Cc2ccccc2C1=O	58% (inactive)
Cc1ccc(NC(=O)COc2ccc3oc4c(c3c2)CCCC4)cc1C	70% (inactive)
CCOCCCn1c(SCC(=O)Nc2ccc(OC)cc2OC)nc2ccccc2c1=O	89% (inactive)
Cc1cc(N(C)Cc2ccccc2)n2nc(-c3ccc(C(C)(C)C)cc3)nc2n1	39% (active)
CCC(=O)Oc1c(Sc2ccc(Cl)cc2)c(C)nn1-c1ccccc1	13% (active)
COc1ccc(-c2nnc(SCc3nnc(-c4ccccc4)o3)o2)cc1OC	73% (inactive)
O=C(O)c1cccc(NC2SC(=O)N(c3ccccc3)C2=O)c1 (stereo not drawn)	107% (inactive)
O=C1OC(Nc2ccccn2)c2ccccc21 (stereo not drawn)	42% (inactive)

Structure (SMILES)	survival
CCCOc1ccccc1C(=O)Nc1ccc(-c2nc3ccc(C)cc3s2)cc1	29% (active)
CSc1nc(NC(N)=S)nc(NC(C)C)n1	76% (inactive)
COc1ccc(CCNc2nc3ccccc3c3nc(-c4cccc(C)c4)nn23)cc1OC	20% (active)
CCn1ccc2c(OCC(=O)Nc3ccccc3C(F)(F)F)cccc2c1=O	85% (inactive)
COc1ccc(C2C(=O)N(C3CCC(C)CC3)CC(=O)N2C2CCCCC2)cc1OC (stereo not drawn)	76% (inactive)
CCN(CC)c1ccc(NC(=O)c2cc(CN3CCCC3)on2)c(C)c1	102% (inactive)
CC(=O)c1ccc(NC(=O)COCc2cc(-c3ccc(F)cc3)on2)cc1	102% (inactive)
Oc1c(C(c2ccccc2F)N2CCOCC2)sc2nc(-c3ccco3)nn12 (stereo not drawn)	80% (inactive)
CN(C)c1ccc(-c2nc3cnccn3c2Nc2cccc(C(F)(F)F)c2)cc1	83% (inactive)
CN(C(=O)c1cc2c(=O)oc3ccccc3c2s1)c1ccc(F)cc1	60% (inactive)
CC(=O)Nc1c(C(=O)O)oc2ccc(Cl)cc12	58% (active)
CCC1/C(=N\O)CC(c2ccco2)NC1c1ccco1 (stereo not drawn)	84% (inactive)
CCC(Oc1ccccc1F)C(=O)Nc1c(C(=O)c2ccccc2)oc2ccccc12 (stereo not drawn)	53% (inactive)
Cc1cccc(NS(=O)(=O)c2ccc3nc(-c4ccccc4)[nH]c3c2)c1C	109% (inactive)
CC(C)c1ccc(Nc2c(-c3ccc(N(C)C)cc3)nc3cnccn23)cc1	43% (active)
C=CCNC(=O)CN1CCC(n2nnc3cc(C(F)(F)F)ccc32)CC1	79% (inactive)
CCc1cc2c(cc3c(=O)n(CC(=O)NC4CCC(C)CC4)nc(CC)n32)s1 (stereo not drawn)	115% (inactive)
CCN(c1ccccc1C)S(=O)(=O)c1ccc(N2CCCCS2(=O)=O)cc1	125% (inactive)
Cc1ccc2c(=O)cc(C(=O)N(Cc3ccc(N(C)C)cc3)C3CCS(=O)(=O)C3)oc2c1 (stereo not drawn)	115% (inactive)
COc1ccc(-n2nc3cc(C)c(NC(=O)c4ccc(-c5ccc(Br)cc5)o4)cc3n2)cc1	37% (active)
CCOc1ccc(C(=O)Nc2ccc3nc(SCc4ccccc4)sc3c2)cc1	91% (inactive)
COc1ccc(CCNC(=O)c2cc(C)nc3c2c(C)nn3-c2ccccc2)cc1OC	92% (inactive)
CCOC(=O)c1cccc(NC(=O)Nc2c(C)n(C)n(-c3ccccc3)c2=O)c1	94% (inactive)
Cc1ccccc1NC(=O)CN(c1ccc(Cl)cc1Cl)S(=O)(=O)c1ccccc1	44% (inactive)

Structure (SMILES)	survival
Cn1c(=O)n(C)c2cc(NS(=O)(=O)c3ccc(C(C)(C)C)cc3)c(NCc3ccccc3)cc21	43% (active)
CCN1CCN(c2c(S(=O)(=O)c3ccc(Cl)cc3)cnc3ccccc23)CC1	77% (inactive)
Cc1ccc(NC(=O)c2cnc3sc(N4CCOCC4)nn3c2=O)cc1N(C)C	80% (inactive)
CCc1ccc(S(=O)(=O)c2nnn3c2nc(NCc2cccc(OC)c2)c2cc(Cl)ccc23)cc1	105% (inactive)
COc1ccccc1NC(=O)c1nc(SCc2ccc(F)cc2)ncc1Cl	77% (inactive)
Cc1ccc2oc(-c3ccc(C)c(NC(=O)c4ccc(-c5ccccc5[N+](=O)[O-])o4)c3)nc2c1	68% (inactive)
O=S(=O)(c1ccc2nc(Nc3ccc(Br)cc3F)ccc2c1)N1CCCCC1	70% (inactive)
Cc1ccc(-c2csc(=Nc3ccccc3)n2Cc2ccc3c(c2)OCO3)cc1C	112% (inactive)
COc1cc(CSc2ncc(CO)n2Cc2ccc(C)cc2)cc(OC)c1	92% (inactive)
CCOC(=O)Cn1c(=O)n(CC2CCCO2)c2nc(-c3ccc(CC)cc3)nc(C(N)=O)c21 (stereo not drawn)	72% (inactive)
CCCCN(C)CCNC(=O)CN1C(=O)CSc2ccc(S(=O)(=O)N3CCCCC3)cc21	113% (inactive)
COc1ccc(C)cc1NS(=O)(=O)c1cc2c3c(c1)CC(=O)N3CCC2	105% (inactive)
O=C(O)C(=Cc1ccc(-c2cccc(C(F)(F)F)c2)o1)C(=O)O	65% (inactive)
CC(C)(C)OC(=O)N1CCC(c2c(C(=O)NCCN3CCC(Cc4ccccc4)CC3)cnn2-c2ccc(F)cc2)CC1	47% (active)
Cc1ccc(NC(=O)Nc2ccc3nc(N4CCN(C)CC4)cc(C)c3c2)cc1F	96% (inactive)
Cc1oc(-c2cccc(Br)c2)nc1CN1CCC(C(=O)NCCc2ccc(Cl)cc2)CC1	76% (inactive)
O=C(C1CCCN(S(=O)(=O)c2cccc3nsnc23)C1)N1CCN(c2ccccc2)CC1 (stereo not drawn)	79% (inactive)
CCOc1ccccc1NC(=O)CSc1nc2ccccc2nc1N1CCOCC1	4% (active)
CCC1CCc2c(sc(NC(=O)C3c4ccccc4Oc4ccccc43)c2C(=O)OC)C1 (stereo not drawn)	72% (inactive)
Cc1c(C(=O)OCCOc2ccccc2)[nH]c2c1C(=O)CC(c1ccc(C(C)(C)C)cc1)C2 (stereo not drawn)	70% (inactive)
COc1ccc(Cl)cc1NC(=O)NCc1noc2ccccc12	35% (inactive)
Oc1c(C(c2ccccc2)N2CCCC2)sc2nc(-c3ccco3)nn12 (stereo not drawn)	0% (active)
CC1(C)C(=O)N(CC(=O)Nc2ccc(Cl)cc2)c2ccccc21	83% (inactive)
CC(=O)c1cccc(NC(=O)Cn2cc(C(=O)c3cccc(Cl)c3)c(=O)c3ccc(C)nc32)c1	56% (inactive)

Structure (SMILES)	survival
COc1ccc(CC(=O)NCc2ccc3c(c2)CCN3C(=O)c2ccc(Cl)cc2)cc1OC	86% (inactive)
Cn1c(=O)n(C)c2cc(N3CCCCC3)c(NC(=O)Nc3ccc(Br)cc3)cc21	88% (inactive)
COc1cc(CN2CCN(C(=O)c3cccc4ccccc34)CC2)cc(OC)c1OC	72% (inactive)
Cc1cccc(N(CC(=O)NCCc2ccccc2)S(=O)(=O)c2ccccc2)c1C	56% (active)
COc1ccc(CNC(=O)CSc2ncc(S(=O)(=O)c3ccc(Br)cc3)c(=O)[nH]2)cc1	62% (inactive)
CCOc1ccc(S(=O)(=O)Nc2ccc3c(c2)c(C(C)=O)c(C)n3S(=O)(=O)c2ccc(OCC)cc2)cc1	67% (inactive)
CCOc1ccc(-n2c(SCC(=O)Nc3ccc(CC)cc3)nc3c(oc4ccccc43)c2=O)cc1	71% (inactive)
Cc1cc(C)cc(N2C(=O)CSC23C(=O)N(CC(=O)Nc2ccc(F)cc2F)c2ccccc23)c1 (stereo not drawn)	99% (inactive)
Cc1cc2oc(C(=O)N(Cc3ccc(N(C)C)cc3)CC3CCCO3)c(C)c2cc1Cl (stereo not drawn)	65% (inactive)
COc1cc2c(C(=O)N3CCN(c4cccc(C)c4)C(C)C3)cn(CC(C)C)c(=O)c2cc1OC (stereo not drawn)	46% (active)
CCc1ccc(CNC(=O)c2ccc3nc(C(C)C)oc3c2)cc1	82% (inactive)
COc1ccc2c(c1)cc1c(=O)n(CC(=O)NCCCOC(C)C)nc(C)n12	80% (inactive)
CCOc1ccc(CC(=O)NCCc2csc(-c3ccc(Cl)cc3)n2)cc1	67% (inactive)
O=C(CSCc1ccccc1Cl)N/N=C/c1ccco1	101% (inactive)
COc1ccccc1OCCn1c(NC(=O)c2ccccc2Cl)nc2ccccc21	-3% (active)
CCc1ccc(NC(=O)Cn2c(C(=O)OC)cc3oc(C)cc32)cc1	65% (inactive)
COc1ccc(-c2noc(CSc3nnc(-c4ccncc4)n3-c3ccc(OC)cc3)n2)cc1	92% (inactive)
Cc1ccc(C)c(Nc2nc3nonc3nc2Nc2cccc(C)c2C)c1	2% (active)
Cn1c(=O)n(C)c2cc(S(=O)(=O)Nc3ccccc3C(=O)O)ccc21	105% (inactive)
Cc1cccc(-c2nc3cc(NC(=O)c4ccc(OCC(C)C)cc4)ccc3o2)c1	113% (inactive)
Cc1ccc(CNc2ncnc3c2cnn3-c2ccc(C)cc2C)cc1	77% (inactive)

From PubChem BioAssay AID463173 (ICCB-Longwood Screening Facility, Harvard Medical School, 2010)
